Assay outcomes from PubChem.
pAkt inh = blocks phosphorylation of Akt; AID 651550; Neuro2A IGF-stimulated pAkt S473 HTRF, 20 min; active compounds read low; activity change, % for hits at 50 µM; 0.32% of 360,000 active; in the data active means activity change below about -80%; further: on the % scale 0 is the no-effect control and ±100 the full control effect
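Single-point screen (50 µM final compound) in Neuro2A cells stimulated 20 min with 6 nM IGF at 37 deg C. After lysis, Ser473-phosphorylated Akt read by HTRF (ex 330 nm, em 615/665 nm) as the 665/615 ratio.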
CCT chaperon mod = changes cytosolic chaperonin activity; purified chaperonin ATPase assay, HTRF ADP detection, 30 min; activity change, % (no concentration beside the values), hits read low; 0.3% of 360,000 active; in the data active means activity change below about -30%; further: on the % scale 0 is the no-effect control and ±100 the full control effect
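First, chaperonin was dispensed at 40 nM or 20 nM final depending on batch activity. Next, compounds were pinned at 76 uM and ATP added at 10 uM. After 30 min at 37 °C, ADP detection reagents ran 30 min at ambient temperature.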
TSHR antag = antagonists of human thyroid stimulating hormone receptor | 0.2% of 330,000 active | TSHR-expressing cells, TSH-stimulated cAMP HTRF, 2 h; active compounds read low | activity change, negative = inhibition, % at 11.5 µM | AID 504810 | P16473;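 active means activity change below a set negative limit, meaning inhibition stronger than a set level, cut at about -70% in these data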; further: on the % scale 0 is the no-effect control and ±100 the full control effect
Target sequence (P16473 whole entry, looked up): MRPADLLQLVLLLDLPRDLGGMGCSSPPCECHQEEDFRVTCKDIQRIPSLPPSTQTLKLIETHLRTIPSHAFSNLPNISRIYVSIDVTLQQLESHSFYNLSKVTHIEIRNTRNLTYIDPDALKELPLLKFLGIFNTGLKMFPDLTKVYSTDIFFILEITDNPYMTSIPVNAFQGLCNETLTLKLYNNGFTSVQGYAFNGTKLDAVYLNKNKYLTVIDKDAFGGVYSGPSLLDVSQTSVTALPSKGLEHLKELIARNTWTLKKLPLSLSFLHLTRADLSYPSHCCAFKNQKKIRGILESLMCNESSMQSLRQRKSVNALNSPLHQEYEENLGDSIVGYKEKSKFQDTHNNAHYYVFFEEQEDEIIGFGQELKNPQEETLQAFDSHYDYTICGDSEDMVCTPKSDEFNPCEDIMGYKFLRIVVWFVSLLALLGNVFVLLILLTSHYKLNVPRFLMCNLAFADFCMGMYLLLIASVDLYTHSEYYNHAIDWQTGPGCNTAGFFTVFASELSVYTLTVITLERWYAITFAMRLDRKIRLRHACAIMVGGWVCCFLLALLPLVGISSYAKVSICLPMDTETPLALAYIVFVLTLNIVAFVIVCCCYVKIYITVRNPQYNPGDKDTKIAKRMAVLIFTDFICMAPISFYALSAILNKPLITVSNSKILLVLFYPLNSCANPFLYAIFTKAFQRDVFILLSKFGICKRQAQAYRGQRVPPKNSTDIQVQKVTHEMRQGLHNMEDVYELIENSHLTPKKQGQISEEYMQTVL
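Read-out is FRET at 665 nm (cryptate excitation 337 nm) from a cryptate-tagged anti-cAMP antibody, competed by cell cAMP against cAMP-d2. Compounds are tested on freshly harvested TSHR cells challenged with 4nM TSH (EC80) for 2 hours at 37 deg C.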
TCR activator = activates T cell receptor signaling. primary human leukocytes, anti-CD3, IL-2 HTRF, 48 h. Potency, µM (titrated, usually from 9.22 µM), for inactives: at the highest dose activation of IL-2 secretion, usual class: activators. 330,000 tested, under 10 active. AID 504894; active means well fitted activation curve with a large enough effect; further: % of control where 0% means no effect
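HTRF read-out of IL-2 secretion: europium cryptate donor excited at 320nm, d2 acceptor emission at 665nm. Cells were primary human leukocytes incubated 48 hr with compounds and a-CD3 beads, supplying TCR signal only.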
* marks the source's active call; other numbers are inactive results; i = inactive; nt = no result given; [ ] = remark or other dose. A selection: hits, their analogues and other compounds. The true share with any hit is near 0.74%.

SMILES	pAkt inh	CCT chaperon mod	TSHR antag	TCR activator
CCCNc1c(NS(=O)(=O)c2ccc(Br)cc2)c(=O)oc2ccccc12	i	-2.2	-146.7*	-1.2%
Cc1c(Nc2cc(N3CCOCC3)c3nonc3c2[N+](=O)[O-])c(=O)n(-c2ccccc2)n1C	nt	nt	1.9	nt
O=C(N/N=C/c1ccncc1)c1cccc(N/N=C/c2ccncc2)c1	i	-0.4	-3.1	6.2%
CCCNC(=O)c1ccc2nc(-c3ccccc3)c(-c3ccccc3)nc2c1	-120.3%*	-2.4	-3.2	2.6%
NC(=O)C[n+]1cccc(C(=O)Nc2ccccc2)c1	i	0.2	-6.5	3.6%
O=S(=O)(NCc1ccc(Cl)cc1)c1cnc[nH]1	i	0.1	-3.1	-1.7%
Cc1ccc(C(=O)Nc2nc(-c3ccc(F)cc3)cs2)o1	i	0.7	-120.8*	-4.0%
CC(=O)Nc1cc(OC(C)=O)c2nonc2c1OC(C)=O	nt	-1.7	-74.4*	2.0%
O=C(CSc1nnc(CNc2ccc(Cl)cc2)n1Cc1ccccc1)NCc1ccco1	-108.6%*	-4.1	-6.1	nt
CCSc1nnc(NC(=O)c2csc3c2CCCC3)s1	nt	-0.9	1.5	5.9%
COc1ccc(S(=O)(=O)N(C(=O)c2ccncc2)c2ccc3oc4c(c3c2)CCCC4)cc1	i	-41.6*	-0.5	0.9%[46.1 µM]
Cc1c(Nc2cc(Cl)c3nonc3c2[N+](=O)[O-])c(=O)n(-c2ccccc2)n1C	i	1.2	-85.4*	-12.0%
COc1ccc(N2C(=O)c3ccccc3NC2c2ccc(OC)c(CSc3ccccn3)c2)cc1 (stereo not given)	-91.6%*	-4.4	0.1	nt
COc1cccc(NC(=O)CN(C)C(=O)c2cc(C)oc2C)c1	i	-30.5*	0.6	-3.6%
CCOC(=O)C(=O)Nc1ccc(S(=O)(=O)N2CCOCC2)cc1OC	nt	0.4	-10.8	-4.1%
O=C(O)CCC(=O)N1CCN(S(=O)(=O)c2ccc3ccccc3c2)CC1	i	3.8	0.4	-1.0%
COC(=O)c1cc(-c2c[nH]c3ccccc23)n[nH]1	i	0.0	-85.5*	1.8%
CC(=O)Nc1ccc(SCCN2CC[C@@H](C)CCC2=O)cc1	i	1.0	28.6	0.0%
CCC(=O)NC1=C(NC(C)c2ccccc2)C(=O)c2ccccc2C1=O (stereo not given)	i	0.5	-19.6	7.7%
C1CCC(n2nnnc2CN2CCN(C3CCCC3)CC2)CC1	i	-1.0	5.9	-11.5%
CCn1c(O)c(C=Nc2ccccc2)sc1=S	i	0.3	5.3	-5.5%
Cc1nc(NC(=S)NC(=O)c2ccccc2)sc1C	i	-33.3*	8.5	3.4%
CC(C)Sc1nc2c(cnn2-c2ccc(F)cc2)c(=O)[nH]1	i	-3.4	8.5	-2.8%
CCCCNC(=O)Cc1coc2ccc3ccccc3c12	-109.7%*	-2.4	3.1	3.5%
Cc1[nH]n(-c2ccc([N+](=O)[O-])cc2)c(=O)c1C=NCCN1CCN(C(=O)c2ccc(Br)cc2)CC1	-102.4%*	-0.9	-6.8	-1.0%
SMILES	pAkt inh	CCT chaperon mod	TSHR antag	TCR activator
CC(NC(=O)c1ccc(Br)s1)c1ccncc1 (stereo not given)	i	-9.9	-23.1	0.3%
CCNCCC(=O)N1c2ccccc2Sc2ccc(C(F)(F)F)cc21	i	-8.2	3.3	nt
O=c1c2oc3nc4c(cc3c2ncn1CCCc1ccccc1)CCCC4	i	-31.7*	-6.3	6.0%
COc1ccc(OC)c(NC(=O)c2cccc(NC(=O)c3ccco3)c2)c1	i	-7.1	nt	nt
COc1ccc(Cl)cc1S(=O)(=O)NC1CC(C)(C)NC(C)(C)C1	i	-0.4	-10.7	4.6%
COc1ccc(Cl)cc1C(=O)Nc1ccc(NC(C)=O)cc1	i	-0.7	5.9	-2.0%
CC(C)NC(=O)C1(C)CCCCN1Cc1ccc(OCc2ccccc2)cc1 (stereo not given)	i	-0.1	nt	nt
CCN1C(=NCC(C)C)N[C@@H](c2ccccc2)[C@H](C(=O)OC)[C@H]1C	nt	nt	-3.7	nt
CCCCC#Cc1nc(NC)c2ncn([C@@H]3O[C@H](CO)[C@@H](O)[C@H]3O)c2n1	nt	nt	-7.8	nt
CCOc1ccc2nc(S(=O)(=O)NC(=O)C3(C)CCN3C(=O)c3cccc(F)c3)sc2c1 (stereo not given)	i	-1.6	nt	nt
COc1ccc(-n2c(SCC(C)=O)nc3sc(C)c(C)c3c2=O)cc1	i	-3.3	-5.2	nt
Cc1c(NC(=O)c2cc(-c3cccs3)on2)c(=O)n(-c2ccccc2)n1C	-82.7%*	0.3	1.3	6.9%
COc1cccc(-c2nnc(SCC(=O)Nc3ccc4c(c3)OCCO4)n2Cc2ccco2)c1	-114.5%*	2.0	12.7	-1.7%
Cc1cccc(Nc2nn3c(=O)c4ccccc4nc3s2)c1	-101.6%*	-1.1	9.7	0.5%
Cc1ccc(SCCCn2cncn2)cc1	-111.2%*	1.0	6.2	0.2%
Cc1cc2c(c(=O)o1)C(C(C)C)C(C#N)=C(N)O2 (stereo not given)	-99.8%*	-0.1	-3.1	2.0%
O=C(O)c1cc(O)c2c(c1)[C@@H]([C@H]1c3cc(C(=O)O)cc(O)c3C(=O)c3c(O[C@@H]4O[C@H](CO)[C@@H](O)[C@H](O)[C@H]4O)cccc31)c1cccc(O[C@@H]3O[C@H](CO)[C@@H](O)[C@H](O)[C@H]3O)c1C2=O	i	-0.2	-79.0*	3.1%
CCN(CC(=O)Nc1c(F)cccc1F)C(=O)c1cccn1C	i	-0.7	nt	nt
COc1ccc(N2CCN(CCCNC(=O)CN3CCN(Cc4ccccc4C)C3=O)CC2)cc1	-111.2%*	0.2	-1.0	-5.1%
CCOC(=O)CNC(=S)N(Cc1ccccc1)Cc1cccnc1	i	-33.8*	3.7	-3.3%
CC(C)(Sc1cc(C(C)(C)C)c(O)c(C(C)(C)C)c1)Sc1cc(C(C)(C)C)c(O)c(C(C)(C)C)c1	i	-2.7	10.1	2.5%
CC(C)OCCCn1c(=O)c2ccccc2n2c(CCC(=O)NC3CCN(Cc4ccccc4)CC3)nnc12	i	-0.6	-125.4*	1.2%
COc1ccc(S(=O)(=O)Nc2ccc(C)cc2)cc1N(C)S(=O)(=O)c1ccc(Cl)cc1	i	-2.7	-90.6*	-3.1%
CC1(C(=O)NS(=O)(=O)c2ccccc2C(F)(F)F)CCN1C(=O)c1cccc(F)c1 (stereo not given)	i	-0.6	nt	nt
O=C(O)CCCNC(=O)Cc1ccccc1	i	-91.1*	3.5	3.6%
SMILES	pAkt inh	CCT chaperon mod	TSHR antag	TCR activator
N#Cc1ccc(CC(C(=O)O)N2Cc3ccccc3C2=O)cc1 (stereo not given)	i	1.5	13.2	19.4%
CN1CCN(/C=N/C2=C(C#N)C(c3ccccc3)C3=C(CC(C)(C)CC3=O)O2)CC1 (stereo not given)	i	-34.3*	-1.1	1.2%
COc1cc(OC)cc(-n2nnnc2SCC(=O)NC2CCCC2)c1	-115.1%*	-2.5	-6.2	-3.7%
Cc1ccc(S(=O)(=O)NCC(=O)NCc2cc(=O)n(C)c(=O)n2C)cc1	i	1.7	-4.5	-1.3%
Nc1ncnc2nc(SCc3ccccc3)[nH]c12	-113.0%*	0.0	-12.5	0.3%
COc1ccc(NC(=S)N(CCN2CCOCC2)Cc2cc3cc4c(cc3[nH]c2=O)OCCO4)cc1	i	-1.9	-9.7	7.5%
COc1ccc(CCNC(=O)CCn2cccc2)cc1OC	-101.3%*	0.8	-0.2	-17.1%
Cc1ccc(N2C(=O)CC(Sc3nccc(C)n3)C2=O)cc1 (stereo not given)	i	-53.3*	40.8	-1.4%
